From PubChem BioAssay AID588827 (Broad Institute, 2011)
About 20 (0.8%) of roughly 2,400 compounds were called active. Inconclusive results (about 19%) are left out.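 The calls were made as follows: active = fitted half-maximal concentration for signal decrease at or below twice the top tested dose, in every repeat run; inconclusive = repeat runs disagree, or flat partial inhibition, or poor fit; inactive = all runs flat, wrong-direction or potency beyond limit.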 Only a sample is shown. Results with a measured potency or affinity are listed apart.

Test: GFP reporter loss versus dox-driven RFP – NIH3T3 R4 cells, cherry-pick, set 4, dose response (AID 588827);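 also: 0% = neutral control wells and -100% = didemnin B at 400 nM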
Conditions: NIH3T3 R4 HSF-1 GFP reporter, heat shock, 48 h; series mostly up to 19.5 µM; activity change, negative = inhibition: at the top concentration

Structure (SMILES) | activity change, negative = inhibition
O=S(=O)(Nc1cccc(Oc2cnccn2)c1)c1ccc(F)cc1 | -8.07% (inactive)
CCOc1cc(/C=N/NC(=O)c2cccc(S(=O)(=O)N3CCOCC3)c2)ccc1OCC(=O)N(C)C | -8.98% (inactive)
Cc1ccc(-c2cc3c(N=O)c4ccccc4c-3n[nH]2)cc1 | 9.74% (inactive)
CCCN(CCC)C(=O)CSc1nc2ccsc2c(=O)n1NC(=O)c1ccccc1 | -0.911% (inactive)
COc1cccc(C(c2sc3nc(C)nn3c2O)N2CCN(C(=O)c3ccco3)CC2)c1 (stereo unspecified) | -17.6% (inactive)
Cn1c(=O)c2ccccc2n(Cc2ccccc2Cl)c1=O | -29.6% (inactive)
O=C(CCl)NC(Cc1ccccc1)c1ccccc1 (stereo unspecified) | 9.09% (inactive)
COC(=O)c1cc(S(=O)(=O)NCCc2ccccc2)c[nH]1 | -14.9% (inactive)
O=C(CCl)N=c1sccn1Cc1ccc(Cl)cc1Cl | -29.8% (inactive)
Cc1ccc(S(=O)(=O)N2CCN(CC(=O)N/N=C\c3ccncc3)CC2)cc1 | -9.13% (inactive)
O=C(O)c1ccc2nc(-c3ccccc3)sc2c1 | -4.16% (inactive)
Cn1c(=O)c2c(SCC(=O)N3CCCc4ccccc43)nc(C3CC3)nc2n(C)c1=O | -16.5% (inactive)
Cc1ccc(C)c(NC(=O)COc2coc(CN3CCc4ccccc4C3)cc2=O)c1 | -27.9% (inactive)
Cc1ccc2[nH]c(=O)c(CN(C(=O)c3cccc([N+](=O)[O-])c3)C(C)C)cc2c1 | -24.7% (inactive)
O=C(Nc1ccc(S(=O)(=O)N2CCOCC2)cc1)c1ccc(Cl)cc1Cl | -21.7% (inactive)
COC(=O)c1nn(-c2ccc3c(c2)CCN3C(C)=O)cc1O | 21.1% (inactive)
Cc1cc(C)c2[nH]c(=O)c(C(c3nnnn3CC3CCCO3)N3CCC(C)CC3)cc2c1 (stereo unspecified) | -26.5% (inactive)
N=C(N)SCc1ccccc1Cl | 19.3% (inactive)
COc1ccc(C(=O)NCc2nnc(SCC(=O)N3CCC(C)CC3)o2)cc1OC | -11.6% (inactive)
O=C(Cn1nc2ccccc2n1)N/N=C/c1cc([N+](=O)[O-])ccc1O | 6% (inactive)
O=C(Oc1ccccc1Cl)c1ccc(-n2cncn2)nc1 | -8.84% (inactive)
COc1ccc(S(=O)(=O)N2CCCCCC2)cc1C(=O)OCC(=O)NC(C)(C)C | -11.8% (inactive)

Structure (SMILES) | activity change, negative = inhibition
Nc1ccccc1-c1nc2ccccc2s1 | -7.02% (inactive)
O=C(N1CCCCC1)N1CCN(S(=O)(=O)c2ccccc2)CC1 | -11.3% (inactive)
COc1ccc(S(=O)(=O)N2CCCC2)cc1C(C)C | -16.1% (inactive)
Cc1nc2sccn2c(=O)c1S(=O)(=O)Nc1ccc(N2CCOCC2)c(Cl)c1 | -25.3% (inactive)
COC(=O)c1cccc(NC(=O)CN2CCN(Cc3ccccc3)CC2)c1 | 2.65% (inactive)
CN1CCc2c(sc(/N=C/c3cc(C(C)(C)C)ccc3O)c2C#N)C1 | 3.37% (inactive)
COc1ccc2[nH]c3c(=O)n(CCCN4CCOCC4)cnc3c2c1 | -12.4% (inactive)
CCO/C(C)=C1/SC(=S)NC1=O | 3.62% (inactive)
c1ccc(OCCSc2nc3ccccc3o2)cc1 | -18% (inactive)
COc1cc(NC(=O)c2cc(C)nc3ccccc23)cc(OC)c1 | -25.1% (inactive)
COc1cccc(C(=O)c2c[nH]c(C(=O)NCc3ccco3)c2)c1 | -5.49% (inactive)
COc1ccc(CNC(=O)c2cnc3scc(C)n3c2=O)cc1 | -20.1% (inactive)
COc1ccc(Cl)cc1C(=O)NCC(=O)OCc1ccccc1 | 8.73% (inactive)
O=C(CCNC(=O)c1ccc(Cl)cc1)Nc1ncccc1O | -4.94% (inactive)
CCCCOC(=O)CSCC(=O)Nc1cc(C)on1 | 2.2% (inactive)
CCN(CC)S(=O)(=O)c1ccc2c(c1)c(=O)c(C(=O)NCc1ccco1)cn2C | -6.4% (inactive)
CC(=O)N(c1ccc2oc(=O)sc2c1)S(=O)(=O)c1ccc(C(=O)O)cc1 | -1.71% (inactive)
CCOC(=O)c1cc(S(=O)(=O)N2CCc3ccccc32)cn1C | -12.5% (inactive)
Fc1ccccc1N1CCN(Cc2cc(-c3ccccc3)on2)CC1 | -10.8% (inactive)
CCc1ccccc1NC(=O)CSc1nnc(-c2ccncc2)o1 | -11.8% (inactive)
COCCNC(=O)C(OC(=O)c1cccs1)c1ccccc1 (stereo unspecified) | 2.58% (inactive)
COc1ccc(CCNC(=O)CN(c2ccc(OC)c(OC)c2)S(C)(=O)=O)cc1OC | -22.4% (inactive)

Structure (SMILES) | activity change, negative = inhibition
CCC(NC(=S)NCc1ccccc1)C(=O)O (stereo unspecified) | 29.3% (inactive)
CCOCCn1c(SCC(=O)OCc2ccccc2)nc2c1c(=O)[nH]c(=O)n2C | -11.3% (inactive)
CC(C)c1nc2ccccc2c2nnc(SCC(=O)NCc3ccco3)n12 | -7.5% (inactive)
CC(=O)Nc1ccc(-c2cn3c(n2)SCC3)cc1 | -4.99% (inactive)
CC1(C)Cc2nc3[nH]c(=S)n(-c4ccccc4)c(=O)c3cc2CO1 | -13.3% (inactive)
Cc1ccc(S(=O)(=O)c2ccc(Oc3ccccc3)cc2)cc1 | -11% (inactive)
CC1CCCN(c2ncnc3c2cnn3-c2ccc(Cl)cc2)C1 (stereo unspecified) | -10.3% (inactive)
COc1ccc(Cn2nnnc2C(c2cc3cccc(C)c3[nH]c2=O)N2CCN(C)CC2)cc1 (stereo unspecified) | 7.29% (inactive)
CC(C)c1ccc(NC(=O)N(CCc2nc3ccccc3[nH]2)C2CCCC2)cc1 | 78.7% (inactive)
CCCS(=O)(=O)N1CCc2cc(OC)c(OC)cc2C1 | -3.49% (inactive)
CCC(Sc1nc2cc(OC)c(OC)cc2c(=O)n1CCc1ccc(S(N)(=O)=O)cc1)C(=O)NCCOC (stereo unspecified) | 16.7% (inactive)
O=C(N/N=C/c1ccccn1)c1ccc([N+](=O)[O-])cc1 | -24.2% (inactive)
CN(C)c1ccc(CNc2ccc3c(c2)ncn3C(C)(C)C)cc1 | -15.9% (inactive)
COc1cccc(-n2nc(-c3ccnn3-c3cccc(Cl)c3)c(=O)n(C)c2=O)c1 | -21.5% (inactive)
CCOC(=O)c1cc2sccc2n1CC(=O)Nc1ccc(OC)cc1 | -14.8% (inactive)
Cc1cccc(-c2ocnc2C(=O)N2CCN(C(=O)c3cccs3)CC2)c1 | -4.21% (inactive)
CCOC(=O)c1c(C)nc2c(C)cccn12 | -16.6% (inactive)
CC(C)(C)C(=O)OCc1nc(-c2ccc3c(c2)OCCO3)cs1 | 9.21% (inactive)
Cc1nn(C(C)(C)C)c(C)c1/C=N/OC(=O)Nc1ccc(Cl)c(Cl)c1 | -12.2% (inactive)
Nc1nc(CSC(=S)N2CCCCC2)nc(Nc2ccccc2)n1 | -2.27% (inactive)
NS(=O)(=O)c1ccc(NC2=CC(=O)C(=O)c3ccccc32)cc1 | -43.6% (inactive)
Cn1c(NC(=O)c2ccccc2NC(=O)C(C)(C)C)nc2ccccc21 | -22.4% (inactive)
